{"source": "the supplement of paper PMC11001985", "note": "A number with no mark means an inactive call.", "data": [{"compound": "C#CCNC(=O)CCSSCCC(=O)NCCc1ccc(C=O)c(C=O)c1", "test": "lysine labeling ratio R10:1 (500 µM / 50 µM probe), SILAC-ABPP in living cells; higher = lower intrinsic lysine reactivity toward the probe, active = 2 or less", "settings": "HeLa; probe concentrations 500 vs 50 µM", "procedure,_shortened": "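For each lysine, R is the median over forward and reverse replicates of the filtered median MS1 peptide ratio of high probe to low probe. The probe, an alkyne-tagged, disulfide-linked lysine probe, was given at 500 µM or 50 µM to living SILAC light and heavy HeLa cells in PBS at room temperature, with label swaps. Values are capped at 20.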", "values": [{"target": "UniProt P02768 (lysine site: K229)", "sequence (P02768 whole entry)": "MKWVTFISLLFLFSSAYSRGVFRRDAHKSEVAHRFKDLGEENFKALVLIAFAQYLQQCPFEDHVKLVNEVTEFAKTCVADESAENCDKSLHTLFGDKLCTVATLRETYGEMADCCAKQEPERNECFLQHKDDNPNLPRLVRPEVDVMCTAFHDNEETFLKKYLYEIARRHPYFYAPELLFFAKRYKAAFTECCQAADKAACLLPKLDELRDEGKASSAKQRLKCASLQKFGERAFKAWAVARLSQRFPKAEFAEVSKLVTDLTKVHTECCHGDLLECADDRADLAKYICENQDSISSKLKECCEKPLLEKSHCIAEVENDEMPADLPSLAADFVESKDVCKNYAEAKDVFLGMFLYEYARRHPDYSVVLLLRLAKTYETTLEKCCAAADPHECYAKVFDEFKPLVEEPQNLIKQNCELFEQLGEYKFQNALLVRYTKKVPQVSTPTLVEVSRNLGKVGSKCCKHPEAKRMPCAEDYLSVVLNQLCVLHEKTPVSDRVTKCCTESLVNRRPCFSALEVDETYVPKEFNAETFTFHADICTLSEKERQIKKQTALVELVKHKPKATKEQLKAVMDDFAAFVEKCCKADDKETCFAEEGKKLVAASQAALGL", "lysine labeling ratio R10:1": 5.69}, {"target": "FLNA (lysine site: K1375) (UniProt P21333)", "lysine labeling ratio R10:1": 2.93}, {"target": "ROBO1 (lysine site: K516) (UniProt Q9Y6N7)", "lysine labeling ratio R10:1": 4.56}, {"target": "DCBLD2 (lysine site: K391) (UniProt Q96PD2)", "sequence (Q96PD2 whole entry)": "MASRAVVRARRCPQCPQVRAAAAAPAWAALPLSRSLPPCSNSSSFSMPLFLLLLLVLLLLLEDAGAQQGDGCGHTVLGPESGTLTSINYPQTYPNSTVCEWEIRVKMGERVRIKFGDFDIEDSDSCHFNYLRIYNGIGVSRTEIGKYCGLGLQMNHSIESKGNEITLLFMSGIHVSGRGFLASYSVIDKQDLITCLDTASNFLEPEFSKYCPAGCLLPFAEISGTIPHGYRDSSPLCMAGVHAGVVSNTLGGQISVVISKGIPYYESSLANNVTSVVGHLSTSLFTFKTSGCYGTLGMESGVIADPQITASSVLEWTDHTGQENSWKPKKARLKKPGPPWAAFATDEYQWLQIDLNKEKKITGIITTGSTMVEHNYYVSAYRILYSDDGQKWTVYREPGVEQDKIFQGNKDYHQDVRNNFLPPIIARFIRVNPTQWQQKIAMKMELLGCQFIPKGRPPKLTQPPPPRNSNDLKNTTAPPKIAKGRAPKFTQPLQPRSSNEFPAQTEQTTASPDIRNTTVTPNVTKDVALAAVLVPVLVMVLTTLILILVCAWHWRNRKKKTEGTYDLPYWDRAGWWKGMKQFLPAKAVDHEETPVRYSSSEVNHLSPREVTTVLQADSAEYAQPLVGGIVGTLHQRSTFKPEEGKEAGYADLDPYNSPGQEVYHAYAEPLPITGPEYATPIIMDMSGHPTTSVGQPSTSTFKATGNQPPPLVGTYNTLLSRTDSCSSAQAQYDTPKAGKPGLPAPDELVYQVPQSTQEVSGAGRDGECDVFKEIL", "lysine labeling ratio R10:1": 3.28}, {"target": "NCL (lysine site: K467) (UniProt P19338)", "lysine labeling ratio R10:1": "0.565 (active)"}, {"target": "UniProt P60660 (lysine site: K26)", "sequence (P60660 whole entry)": "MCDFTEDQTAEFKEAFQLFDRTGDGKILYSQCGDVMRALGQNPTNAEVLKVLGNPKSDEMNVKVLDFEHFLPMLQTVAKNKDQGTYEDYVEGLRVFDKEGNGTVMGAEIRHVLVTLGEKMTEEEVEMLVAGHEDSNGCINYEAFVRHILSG", "lysine labeling ratio R10:1": "1.69 (active)"}, {"target": "CD109 (lysine site: K1022) (UniProt Q6YHK3)", "lysine labeling ratio R10:1": "0.98 (active)"}, {"target": "EZR (lysine site: K162) (UniProt P15311)", "lysine labeling ratio R10:1": "0.7 (active)"}, {"target": "XRCC6 (lysine site: K582) (UniProt P12956)", "sequence (P12956 whole entry)": "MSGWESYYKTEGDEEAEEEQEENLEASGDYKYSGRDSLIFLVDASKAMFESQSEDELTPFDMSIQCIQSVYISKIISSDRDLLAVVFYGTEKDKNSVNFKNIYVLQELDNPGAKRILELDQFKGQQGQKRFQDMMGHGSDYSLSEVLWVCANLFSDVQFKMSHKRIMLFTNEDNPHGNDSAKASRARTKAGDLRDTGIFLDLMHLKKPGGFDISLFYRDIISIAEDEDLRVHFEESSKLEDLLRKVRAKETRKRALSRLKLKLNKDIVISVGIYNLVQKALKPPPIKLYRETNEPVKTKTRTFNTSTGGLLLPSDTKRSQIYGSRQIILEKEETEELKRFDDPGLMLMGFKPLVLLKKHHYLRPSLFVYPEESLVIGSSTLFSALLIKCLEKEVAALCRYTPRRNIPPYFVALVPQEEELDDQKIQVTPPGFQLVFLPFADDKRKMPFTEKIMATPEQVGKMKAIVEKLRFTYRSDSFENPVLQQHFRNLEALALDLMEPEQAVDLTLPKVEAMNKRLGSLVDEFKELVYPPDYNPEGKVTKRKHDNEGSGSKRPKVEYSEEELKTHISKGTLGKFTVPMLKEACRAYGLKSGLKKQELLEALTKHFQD", "lysine labeling ratio R10:1": "1.52 (active)"}, {"target": "FASN (lysine site: K673) (UniProt P49327)", "lysine labeling ratio R10:1": 2.24}, {"target": "S100A6 (lysine site: K47) (UniProt P06703)", "lysine labeling ratio R10:1": 6.34}, {"target": "SLC4A2 (lysine site: K893) (UniProt P04920)", "sequence (P04920 whole entry)": "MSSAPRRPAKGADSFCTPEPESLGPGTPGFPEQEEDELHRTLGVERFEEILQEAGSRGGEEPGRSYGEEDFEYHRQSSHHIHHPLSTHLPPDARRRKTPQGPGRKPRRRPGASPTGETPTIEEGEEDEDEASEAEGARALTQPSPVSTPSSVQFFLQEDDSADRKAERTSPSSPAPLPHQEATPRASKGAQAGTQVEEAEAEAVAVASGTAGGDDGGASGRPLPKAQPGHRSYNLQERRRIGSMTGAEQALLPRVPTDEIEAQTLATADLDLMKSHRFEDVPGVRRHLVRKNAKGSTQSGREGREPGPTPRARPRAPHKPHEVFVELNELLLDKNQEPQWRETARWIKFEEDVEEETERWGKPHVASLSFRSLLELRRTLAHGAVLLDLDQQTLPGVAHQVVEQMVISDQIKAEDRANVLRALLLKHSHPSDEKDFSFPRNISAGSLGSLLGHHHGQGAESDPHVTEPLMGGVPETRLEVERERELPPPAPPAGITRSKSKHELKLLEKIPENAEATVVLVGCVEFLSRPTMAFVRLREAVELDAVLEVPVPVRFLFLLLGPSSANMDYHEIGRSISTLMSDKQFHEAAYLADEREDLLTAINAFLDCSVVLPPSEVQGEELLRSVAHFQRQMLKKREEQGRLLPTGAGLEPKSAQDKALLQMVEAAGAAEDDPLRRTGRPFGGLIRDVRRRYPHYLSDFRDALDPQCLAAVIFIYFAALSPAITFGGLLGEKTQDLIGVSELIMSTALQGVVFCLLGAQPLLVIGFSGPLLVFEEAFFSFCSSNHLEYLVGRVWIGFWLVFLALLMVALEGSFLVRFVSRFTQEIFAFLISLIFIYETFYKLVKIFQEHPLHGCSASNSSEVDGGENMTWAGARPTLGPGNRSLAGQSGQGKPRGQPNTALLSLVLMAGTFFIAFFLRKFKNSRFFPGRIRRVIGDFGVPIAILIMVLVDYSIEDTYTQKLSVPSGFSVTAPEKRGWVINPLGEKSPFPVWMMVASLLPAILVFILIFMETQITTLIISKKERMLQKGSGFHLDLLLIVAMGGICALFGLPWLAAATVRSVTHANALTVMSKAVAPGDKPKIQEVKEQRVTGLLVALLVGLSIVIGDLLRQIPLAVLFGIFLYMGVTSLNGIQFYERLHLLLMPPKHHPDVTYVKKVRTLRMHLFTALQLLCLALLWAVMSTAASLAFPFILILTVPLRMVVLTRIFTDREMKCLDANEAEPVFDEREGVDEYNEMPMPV", "lysine labeling ratio R10:1": 3.14}, {"target": "NRP1 (lysine site: K231) (UniProt O14786)", "lysine labeling ratio R10:1": 5.85}, {"target": "ATP1B1 (lysine site: K277) (UniProt P05026)", "lysine labeling ratio R10:1": 17.2}, {"target": "RBMX (lysine site: K63) (UniProt P38159)", "sequence (P38159 whole entry)": "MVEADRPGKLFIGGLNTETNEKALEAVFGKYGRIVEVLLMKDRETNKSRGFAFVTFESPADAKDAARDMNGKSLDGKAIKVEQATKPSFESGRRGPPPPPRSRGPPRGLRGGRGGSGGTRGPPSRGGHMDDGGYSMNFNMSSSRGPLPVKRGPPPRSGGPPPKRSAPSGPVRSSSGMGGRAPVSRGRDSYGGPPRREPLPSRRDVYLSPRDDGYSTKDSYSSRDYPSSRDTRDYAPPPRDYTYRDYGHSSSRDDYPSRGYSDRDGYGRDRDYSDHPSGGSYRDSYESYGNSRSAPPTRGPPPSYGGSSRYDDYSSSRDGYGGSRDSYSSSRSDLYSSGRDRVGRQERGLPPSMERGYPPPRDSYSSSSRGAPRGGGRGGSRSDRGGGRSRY", "lysine labeling ratio R10:1": "1.66 (active)"}, {"target": "ECE1 (lysine site: K747) (UniProt P42892)", "sequence (P42892 whole entry)": "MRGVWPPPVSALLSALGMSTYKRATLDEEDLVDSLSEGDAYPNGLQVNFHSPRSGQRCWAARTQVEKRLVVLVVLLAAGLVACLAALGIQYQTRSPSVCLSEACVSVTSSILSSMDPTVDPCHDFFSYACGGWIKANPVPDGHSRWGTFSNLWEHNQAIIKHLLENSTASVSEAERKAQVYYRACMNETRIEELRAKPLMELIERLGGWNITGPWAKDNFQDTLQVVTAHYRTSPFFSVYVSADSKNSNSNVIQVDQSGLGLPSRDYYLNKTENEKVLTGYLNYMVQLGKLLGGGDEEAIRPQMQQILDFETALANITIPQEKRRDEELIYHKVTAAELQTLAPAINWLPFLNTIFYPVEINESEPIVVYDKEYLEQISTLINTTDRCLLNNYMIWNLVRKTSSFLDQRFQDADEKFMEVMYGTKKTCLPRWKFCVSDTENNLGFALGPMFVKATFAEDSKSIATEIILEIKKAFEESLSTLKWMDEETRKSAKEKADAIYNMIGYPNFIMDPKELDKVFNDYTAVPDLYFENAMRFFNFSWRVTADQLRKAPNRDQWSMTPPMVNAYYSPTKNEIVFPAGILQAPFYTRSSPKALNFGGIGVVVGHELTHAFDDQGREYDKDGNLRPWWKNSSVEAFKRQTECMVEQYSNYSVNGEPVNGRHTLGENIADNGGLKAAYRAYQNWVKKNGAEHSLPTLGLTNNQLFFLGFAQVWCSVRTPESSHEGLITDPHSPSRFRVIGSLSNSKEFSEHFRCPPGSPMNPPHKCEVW", "lysine labeling ratio R10:1": 4.05}, {"target": "WNT5A (lysine site: K171) (UniProt P41221)", "sequence (P41221 whole entry)": "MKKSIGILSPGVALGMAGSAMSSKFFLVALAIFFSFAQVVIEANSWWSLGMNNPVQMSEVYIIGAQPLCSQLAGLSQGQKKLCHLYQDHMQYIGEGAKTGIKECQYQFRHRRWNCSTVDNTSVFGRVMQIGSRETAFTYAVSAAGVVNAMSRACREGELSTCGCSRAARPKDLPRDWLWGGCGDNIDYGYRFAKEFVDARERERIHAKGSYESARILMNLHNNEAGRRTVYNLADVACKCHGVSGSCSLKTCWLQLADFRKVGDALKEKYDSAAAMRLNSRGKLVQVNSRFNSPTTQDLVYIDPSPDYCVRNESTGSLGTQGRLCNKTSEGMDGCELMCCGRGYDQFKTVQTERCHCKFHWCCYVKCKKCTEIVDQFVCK", "lysine labeling ratio R10:1": 3.57}]}]}
